We go through 91 compounds from PubChem BioAssay AID629 (Emory University Molecular Libraries Screening Center, 2007).

In all, about 86,000 compounds went through this assay and about 1,400 (1.6%) were called active. This is one part of a sample in which actives are shown more often than they occur. No stated cut-off is given here; in the data, active means inhibition above about 50%; inactive means the rest.

As usually defined, the inhibition is the change of the read-out against control, counted positive when it falls.

The test deals with Estrogen receptor (Homo sapiens) (UniProt P03372). In words: ERα–SRC-1 coactivator interaction inhibitors, primary screen, biochemical, TR-FRET, ERα LBD, estradiol-bound (AID 629).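 Further: 0% = receptor plus peptide control and 100% = peptide only without receptor.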 To be noted: TR-FRET ER-alpha LBD / SRC-1 peptide, at 25.6 µM, hits give high values. A general note: TR-FRET usually uses a lanthanide donor and a delayed reading to cut background.
Sequence of Estrogen receptor (Homo sapiens) (P03372 whole entry, looked up, the tested form may be a part): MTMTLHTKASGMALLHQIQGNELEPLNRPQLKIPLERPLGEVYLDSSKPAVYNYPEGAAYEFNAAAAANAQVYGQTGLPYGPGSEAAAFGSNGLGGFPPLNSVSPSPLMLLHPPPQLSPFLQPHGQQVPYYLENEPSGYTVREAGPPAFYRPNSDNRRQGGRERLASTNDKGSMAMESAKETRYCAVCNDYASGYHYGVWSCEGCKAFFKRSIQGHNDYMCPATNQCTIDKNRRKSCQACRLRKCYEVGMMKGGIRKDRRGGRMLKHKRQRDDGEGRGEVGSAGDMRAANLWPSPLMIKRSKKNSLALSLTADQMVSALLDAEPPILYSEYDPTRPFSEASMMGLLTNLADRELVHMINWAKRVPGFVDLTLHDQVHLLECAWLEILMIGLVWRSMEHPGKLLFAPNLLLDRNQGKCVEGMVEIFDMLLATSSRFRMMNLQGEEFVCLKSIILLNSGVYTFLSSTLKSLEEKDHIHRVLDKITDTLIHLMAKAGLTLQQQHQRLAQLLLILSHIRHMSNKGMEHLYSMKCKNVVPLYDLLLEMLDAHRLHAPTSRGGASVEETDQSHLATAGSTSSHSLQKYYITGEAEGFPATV
With `Cn1c2ccccc2c2c(C(=O)N3CCN(c4ccc(F)cc4)CC3)cn(C3CCCC3)c(=O)c21`, the inhibition is 8.84% (inactive).

With `COc1ccc(Cc2nnc(NS(=O)(=O)Cc3ccccc3)s2)cc1`, the inhibition is -16.5% (inactive).

On to `O=C(Nc1nc(-c2ccc3c(c2)OCO3)cs1)c1ccncc1`, for which the inhibition is 58% [fluorescence artefact?] (active).

In the case of `CCOC(=O)Cc1csc(NC(=O)CSc2nnc(-c3cccnc3)n2Cc2ccco2)n1`, the inhibition is -5.63% (inactive).

For `COc1ccc(CCn2c(=N)c(C(=O)NCc3ccco3)cc3c(=O)n4cccc(C)c4nc32)cc1`, the inhibition is 65.7% [fluorescence artefact?] (active).

On to `O=C(Nc1ccc(Oc2ccccc2)cc1)c1ccco1`, for which the inhibition is 0.33% (inactive).

Take `CC(=O)Nc1ccc(S(=O)(=O)Nc2cccc(NC(=O)C(C)(C)C)c2)cc1`: the inhibition is -5.55% (inactive).

In the case of `CCOc1ccccc1C(=O)NC1CC2CCCC(C1)N2Cc1ccccc1` (stereo unspecified), the inhibition is 1.91% (inactive).

Take `O=C(NCc1ccccn1)c1ccc2nc(-c3ccco3)c(-c3ccco3)nc2c1`: the inhibition was 88% [fluorescence artefact?] (active).

As for `COCCNS(=O)(=O)c1cc(Br)ccc1OC`, the inhibition was 3.01% (inactive).

Regarding `Brc1ccc(-c2nnc(-c3ccccc3)o2)o1`, the inhibition is 12.2% (inactive).

In the case of `Fc1ccc(-c2ccc(-c3nn4c(-c5ccco5)nnc4s3)o2)cc1`, the inhibition is 69.7% [fluorescence artefact?] (active).

`O=C1/C(=C/c2cccs2)CCc2ccccc21`: the inhibition is 5.05% (inactive).

For `CCN(CC)C(=O)CN(c1cccc(OC)c1)S(=O)(=O)c1ccc(C)cc1`, the inhibition is 0.16% (inactive).

As for `COC(=O)c1cccc(N(C(=O)c2ccco2)C(C(=O)NC2CCCC2)c2ccco2)c1` (stereo unspecified), the inhibition was -14.6% (inactive).

Regarding `O=C(CCn1c(SCC(=O)c2ccccc2)nc2ccccc2c1=O)NCc1ccc(F)cc1`, the inhibition is 47.2% (inactive).

Turning to `CS(=O)(=O)N(CC(=O)NCc1ccco1)c1ccc2c(c1)OCO2`, the inhibition was 53.8% (active).

With `Cc1cc(C)c2c(n1)nn1c(-n3ccnc3)cc(C)nc21`, the inhibition is 4.13% (inactive).

With `CCOc1ccc2c(c1)C(c1ccc(C)cc1)=NNC(c1ccc(C)cc1)=N2`, the inhibition is -14.6% (inactive).

As for `Cc1nnc2sc(-c3ccco3)nn12`, the inhibition was 0.95% (inactive).

`O=C(Nc1ccc2c(c1)OCCO2)c1ccncc1`: the inhibition is -22.6% (inactive).

In the case of `O=C(Nc1ccc2c(c1)OCCO2)C(c1ccc(F)cc1)N1CCCCC1` (stereo unspecified), the inhibition was 1.74% (inactive).

As to `FC(F)(F)c1nnc2sc(-c3ccco3)nn12`, the inhibition is 2.64% (inactive).

As for `CC1CCCCC1NC(=O)C1CCCN1S(=O)(=O)c1cccc2nsnc12` (stereo unspecified), the inhibition is 11.2% (inactive).

With `CCOc1ccc(-c2nnc(-c3ccco3)o2)cc1`, the inhibition is -0.96% (inactive).

Turning to `CCc1nnc(NC(=O)CCC(=O)NCc2ccccc2OC)s1`, the inhibition is -1.4% (inactive).

Regarding `COc1cccc(-c2nn(C)c3sc(C(=O)N4CCN(c5ccccc5)CC4)cc23)c1`, the inhibition is 6.81% (inactive).

As to `O=C(NCc1ccccn1)c1cc2ccccc2oc1=O`, the inhibition is -3.07% (inactive).

For the compound `CCSc1ccccc1C(=O)NCc1ccc(OC)cc1`, the inhibition is -6.6% (inactive).

For the compound `COC(=O)c1cnn2c(C(F)(F)F)cc(-c3ccco3)nc12`, the inhibition is 62.1% (active).

`N#CC1=C(N)Oc2c(sc3ccccc23)C1c1ccco1` (stereo unspecified): the inhibition is 85.9% [fluorescence artefact?] (active).

For the compound `CCNCCC(=O)N1c2ccccc2Sc2ccc(NC(=O)OCC)cc21`, the inhibition is -22% (inactive).

For `Cc1cccc(-c2noc(-c3ccc(F)cc3)n2)c1`, the inhibition is -21.4% (inactive).

Consider `CCC(C)n1[nH]c(=O)c2c(C)cc(C)nc21` (stereo unspecified), for which the inhibition was -1.94% (inactive).

For `Cc1cccc(-c2nc3c(c(SCC(=O)N4CCOCC4)n2)CCCC3)c1`, the inhibition was -17.1% (inactive).

For `Cc1nn(C)cc1CNC(=O)Nc1ccc(Cl)cc1`, the inhibition is 5.21% (inactive).

Take `O=C(c1cc2sccc2n1Cc1ccc(F)cc1)N1CCc2ccccc21`: the inhibition is -24.7% (inactive).

In the case of `COc1ccc2[nH]c(=O)c(-c3noc(-c4ccc(F)cc4)n3)cc2c1`, the inhibition is 72.5% [fluorescence artefact?] (active).

Regarding `CC(C)CCNC(=O)CC1C(=O)N(Cc2ccccc2)C(C)c2nc3ccccc3n21` (stereo unspecified), the inhibition was -8.13% (inactive).

For the compound `Cc1ccccc1NC(=O)c1ccccc1`, the inhibition was -4.17% (inactive).

For the compound `CCCc1ccc(-c2csc(NC(=O)Cc3cccs3)n2)cc1`, the inhibition is 7.36% (inactive).

Take `Cc1cccc(N(C(=O)c2ccc(CN3CCOCC3)o2)C(C(=O)NC2CCCCC2)c2ccc(F)cc2)c1` (stereo unspecified): the inhibition is 2.65% (inactive).

For the compound `Cc1ccc2nc(SC(C)C(=O)NCc3ccco3)[nH]c2c1` (stereo unspecified), the inhibition is 0.42% (inactive).

For the compound `Cn1c(=NC(=O)C2CC2)sc2cc(F)cc(F)c21`, the inhibition was -0.62% (inactive).

In the case of `Cc1ccc(NC(=O)CSCC(=O)N2CCOCC2)cc1`, the inhibition was -2.74% (inactive).

As for `Cc1ccc(OCC(=O)Nc2ccc(-c3nnc(-c4ccco4)o3)cc2)cc1`, the inhibition is 63.7% [fluorescence artefact?] (active).

For `O=C(Cc1ccccc1)Nc1c(C(=O)N2CCCCCC2)cnn1-c1ccccc1`, the inhibition is -5.17% (inactive).

With `O=C(CN1CCCCCC1)N1c2ccccc2Sc2ccc(C(F)(F)F)cc21`, the inhibition was -9.51% (inactive).

For `O=C(c1ccc2c(c1)OCO2)N1CCOCC1`, the inhibition was -17.2% (inactive).

For the compound `Cc1ccnc(N2C(=O)c3ccccc3C2Nc2ccc3c(c2)OCCO3)c1` (stereo unspecified), the inhibition is 1.59% (inactive).

With `Cc1nc(N2CCN(c3ncccn3)CC2)c2oc3ccccc3c2n1`, the inhibition was 54.3% [fluorescence artefact?] (active).

As for `COC(=O)c1ccccc1NC(=O)CN(Cc1ccc(Cl)cc1)S(C)(=O)=O`, the inhibition is 5.73% (inactive).

Regarding `O=C(c1cc2c(s1)CCC2)N1CCN(c2ccccc2)CC1`, the inhibition was 67.9% [fluorescence artefact?] (active).

With `N#CC(=C1CCCC1)c1nc(-c2ccc(Cl)cc2)cs1`, the inhibition is -5.55% (inactive).

As for `COc1ccc(-n2c(SCC(=O)Nc3ccc4c(c3)OCO4)nnc2C(C)N2CCCCC2)cc1` (stereo unspecified), the inhibition is 55.2% (active).

For `Cc1nnc(SC(C)C(=O)Nc2ccc(S(=O)(=O)NC3CCCCC3)cc2)s1` (stereo unspecified), the inhibition is 21.6% (inactive).

Consider `O=C(/C=C/NNC(=O)c1cccc(Br)c1)c1ccccc1`, for which the inhibition was -3.8% (inactive).

As to `CN(C)c1ccnc2sc3c(=O)n(-c4ccc(Cl)cc4)cnc3c12`, the inhibition was 42.5% (inactive).

Take `COc1ccccc1N1CCN(C(=O)c2cn(-c3ccccc3)nc2-c2cccnc2)CC1`: the inhibition is 0.39% (inactive).

Turning to `COc1ccccc1NC(=O)/C=C/C(N)=O`, the inhibition is 13% (inactive).

Consider `O=C(Nc1nncs1)c1cccc(S(=O)(=O)N2CCCCC2)c1`, for which the inhibition is -7.35% (inactive).

With `O=c1/c(=C/c2ccc(CNS(=O)(=O)c3ccccc3)o2)sc2n1CCN=2`, the inhibition is 51.2% [fluorescence artefact?] (active).

Consider `CCOc1ccc2cc(C#N)c(SCC(=O)OC)nc2c1`, for which the inhibition was 17.3% (inactive).

For the compound `Oc1ccc(-c2onc3ccc(Cl)cc23)cc1`, the inhibition is 2.22% (inactive).

On to `COc1ccc(C(=O)Nc2nc(-c3ccc(S(=O)(=O)N4CCOCC4)cc3)cs2)cc1`, for which the inhibition was 3.26% (inactive).

As to `CCOC(=O)C1=C(CSc2nnnn2C)N(C)C(=O)NC1c1ccccc1` (stereo unspecified), the inhibition was -4.78% (inactive).

As to `Oc1c(C(c2ccccn2)N2CCOCC2)ccc2cccnc12` (stereo unspecified), the inhibition is 70% [fluorescence artefact?] (active).

As to `CC(C)(C)n1nnnc1C(c1ccc(Cl)cc1)N1CCSCC1` (stereo unspecified), the inhibition is -5.89% (inactive).

Turning to `O=C(CN1CCN(C(=O)c2ccco2)CC1)Nc1ccc2c(c1)OCO2`, the inhibition is -22.6% (inactive).

With `COc1ccc(Cl)cc1C(=O)Nc1ccc(N(C)C(C)=O)cc1`, the inhibition was 9.29% (inactive).

For `CCCCCCc1cc2cc(-c3nnc(-c4ccccc4)o3)c(=O)oc2cc1O`, the inhibition is 53.5% (active).

As to `O=C(CSCc1c(F)cccc1Cl)NCC1CCCO1` (stereo unspecified), the inhibition was -1.37% (inactive).

With `CN(Cc1ccccc1)C(=O)COc1ccccc1`, the inhibition is 21% (inactive).

Turning to `Cc1cc(C)c2c(n1)nn1c(N3CCOCC3)cc(C)nc21`, the inhibition was 10.7% (inactive).

Turning to `NC(=O)C1(N2CCCCC2)CCN(C2CC(=O)N(Cc3ccc(N4CCCC4=O)cc3)C2=O)CC1` (stereo unspecified), the inhibition was -9.78% (inactive).

With `COc1ccc(CN2CCn3ncc(C(=O)Nc4ccc(Cl)cc4Cl)c3C2=O)cc1`, the inhibition was 54.9% [fluorescence artefact?] (active).

Turning to `O=C(NCc1ccco1)c1cccn2c(=O)c3cc(Br)ccc3nc12`, the inhibition was 56.4% [fluorescence artefact?] (active).

As to `CCOc1nc(-c2ccc(OC)cc2)ccc1-c1noc(-c2cc(OC)c(OC)c(OC)c2)n1`, the inhibition was 9.34% (inactive).

For `CCOC(=O)c1ccccc1NS(=O)(=O)c1ccc(OC)cc1`, the inhibition is -11.3% (inactive).

With `COc1ccc(-c2noc(-c3ccc(C)cc3)n2)cc1`, the inhibition is -13.3% (inactive).

Regarding `CCCNC(=O)CN(Cc1ccccc1F)S(=O)(=O)c1ccc(C)cc1`, the inhibition is 5.89% (inactive).

`CC(=O)C1=C(C)NC(C)=C(C(C)=O)C1c1cn(-c2ccccc2)nc1-c1cccs1`: the inhibition was -18.1% (inactive).

Turning to `O=c1c2ccccc2nnn1CSc1nnnn1-c1ccccc1`, the inhibition was -0.34% (inactive).

Regarding `CCc1ccc(CNC(=O)CCc2nc(-c3cccs3)no2)cc1`, the inhibition is 0.94% (inactive).

As to `CCc1ccccc1NC1c2ccccc2C(=O)N1c1cccnc1` (stereo unspecified), the inhibition was -8.02% (inactive).

Consider `Cc1ccc(SCC(=O)c2cc(C)c(OC(=S)N(C)C)c(C)c2)cc1`, for which the inhibition is 1.54% (inactive).

`CCOC(=O)N1CCN(C(=O)c2n[nH]c(=O)c3ccccc23)CC1`: the inhibition is -4.02% (inactive).

`O=C(NCc1ccco1)c1cc(-c2cccnc2)nc2ccc(Cl)cc12`: the inhibition was 10.8% (inactive).

On to `Cc1ccc2c(c1)sc1ncc(NC(=O)c3ccccc3)c(=O)n12`, for which the inhibition was 53.5% [fluorescence artefact?] (active).

In the case of `COc1cccc(NC(=O)Cc2ccc(C)cc2)c1`, the inhibition was -3.07% (inactive).

On to `N#CCSc1nc2ccccc2c(=O)n1-c1ccccc1`, for which the inhibition was 1.7% (inactive).
